# Source: PubChem BioAssay
# Hits are enriched below; roughly 3.2% of the tested compounds scored in any of these assays.
# Sm TGR inh: S. mansoni TGR enzyme inhibition; Q962Y6; purified TGR, DTNB reduction, TNB absorbance 405 nm; Potency, µM (series often up to 114 µM), for the others: top-dose activity change, negative = inhibition, hits mostly inhibitors; hit rate 3% among 360,000; AID 485364; further: nearly all actives have a fitted effect of over 60% in size
#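 First, TGR (20 nM dispensed) and NADPH were mixed with compound. Second, a 15 min room-temperature incubation followed. Third, further NADPH and then DTNB were added to start the reaction. Finally, TNB absorbance was monitored kinetically.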
# LmPK inhibitor: blocks Leishmania mexicana pyruvate kinase activity | AID 1721 | hit rate 0.37% among 290,000 | Potency, µM (top dose mostly 57.5 µM), without a hit: at the top dose activity change, negative = inhibition, usual class: inhibitors | purified LmPK, Kinase-Glo ATP luminescence, 1 h
# Target sequence (Q27686 whole entry, looked up): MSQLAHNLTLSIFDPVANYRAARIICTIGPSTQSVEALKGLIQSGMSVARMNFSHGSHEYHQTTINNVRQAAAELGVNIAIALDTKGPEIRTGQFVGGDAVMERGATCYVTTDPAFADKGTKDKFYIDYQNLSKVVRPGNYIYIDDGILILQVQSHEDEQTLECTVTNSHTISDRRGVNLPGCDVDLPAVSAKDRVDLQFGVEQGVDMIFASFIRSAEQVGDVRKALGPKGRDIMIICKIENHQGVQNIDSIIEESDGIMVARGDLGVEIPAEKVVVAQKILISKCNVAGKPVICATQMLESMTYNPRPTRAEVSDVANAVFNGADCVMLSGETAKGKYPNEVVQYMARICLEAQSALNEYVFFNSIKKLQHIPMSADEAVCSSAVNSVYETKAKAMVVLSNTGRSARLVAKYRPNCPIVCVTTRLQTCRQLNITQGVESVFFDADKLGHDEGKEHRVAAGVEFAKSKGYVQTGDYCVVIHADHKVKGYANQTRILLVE
#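 ATP generated from ADP (0.1 mM) and PEP (0.5 mM) by 0.1 nM LmPK over 1 h at room temperature (pH 7.2 imidazole buffer) was detected by coupled luciferase luminescence. Values were normalized to uninhibited and no-enzyme wells.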
# RE007 growth inh: less growth of the S. pombe RE007 Vpr strain | S. pombe RE007 Vpr strain, BacTiter-Glo ATP luminescence, 24 h | Potency, µM (series often up to 92.2 µM), for the others: top-dose activity change, negative = less growth, usual class: inhibitors | hit rate 0.21% among 360,000 | AID 651644; active means well fitted falling curve with a large enough effect; inconclusive means small, poorly fitted or top-dose-only effect; inactive means no such curve, though single readings can be large or run the other way; further: nearly all actives have a fitted effect of over 50% in size
#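 Fission yeast strain RE007, carrying one chromosomally integrated HIV-1 vpr copy, was seeded at OD 0.01 in PMG+AL medium with 23 nL pinned compound. After 24 h at 30 °C and 99% humidity, viability was read by BacTiter-Glo luminescence.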
# Tb PYK inh: inhibitors of Trypanosoma brucei pyruvate kinase; Q57TT1; TbPYK enzyme, Kinase-Glo Plus ATP luminescence, 45 min; Potency, µM (doses to about 76.8 µM), without a hit: at the top dose activity, negative = inhibition, usual class: inhibitors; hit rate 0.12% among 410,000; AID 624173; further: nearly all actives have a fitted effect of over 50% in size
#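 Glycolytic pyruvate kinase of T. brucei was incubated with substrate, test compound and 130 uM ADP for 45 minutes at room temperature. Luminescent Kinase-Glo Plus signal was measured after 10 minutes.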
# AMA1 RON2 block: AMA1-RON2 (P. falciparum) interaction inhibition | AlphaScreen AMA1-biotinylated RON2 peptide binding | Potency, µM (highest dose often 58.2 µM), without a hit: at the top dose activity change, negative = inhibition, usual class: inhibitors | hit rate 0.2% among 360,000 | AID 720542;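 further: 0% = vehicle wells and -100% = peptide control; nearly all actives have a fitted effect of over 45% in size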
#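 AMA1 (3D7) with his tag at 25 nM final met compounds first, then biotinylated RON2 peptide at 25 nM; detection used donor plus acceptor beads, 10 µg/mL apiece, read by AlphaScreen after 30 min at room temperature.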
# Numbers without * were called inactive; u = inconclusive; x = no result given; [ ] = dose if it differs, or a comment. Unless noted, the call rests on the fitted dose curve; in most records, active means well fitted curve in the direction sought with a large enough effect; inconclusive means small, poorly fitted or top-dose-only effect, or another doubt; inactive means no such curve, though single readings can be large; an effect the other way counts as inactive or inconclusive. Unless noted, on the % scale 0 is the no-effect control and ±100 the full control effect; potency means the concentration at half of the fitted maximal effect.
SMILES,Sm TGR inh,LmPK inhibitor,RE007 growth inh,Tb PYK inh,AMA1 RON2 block
Cc1cccc(N2CCN(C(=O)C3CCN(S(=O)(=O)Cc4ccccc4)CC3)CC2)c1C,0%,x,x,-3%,x
Cc1ccc(/C=c2\sc3n(c2=O)CN(c2ccc(Br)cc2)CN=3)o1,13µM*,-3%,-2%,-11%,7%
CCCCCSc1nnc2c(n1)OC(c1ccc(C)s1)N(C(C)=O)c1ccccc1-2 (stereo not drawn),0%,x,x,-5%,x
CCC(=O)Nc1cccc(NC(=S)NC(=O)c2cccc(C)c2)c1,40µM*,-7%,-5%,-12%,60%
Cc1cccc(C(=O)N2CCCCCC2)c1,-8%,1%,2%,-1%,0%
COc1ccccc1N(CC(=O)NCc1ccco1)S(=O)(=O)c1ccc(C)cc1,40µM*,-2%,16%,-25%,-21%
Cn1c(-c2ccc(S(=O)(=O)N3CCCC3)cc2)csc1=Nc1ccc(Cl)c(Cl)c1,8.9µM*,x,x,2%,x
COc1ccc(/C=N/n2c(-c3n[nH]c4c3CCC4)n[nH]c2=S)c(OC)c1OC,10%,-8%,43%,-38%,116%
Cc1cccc(CS(=O)(=O)CC2Nc3ccc(C(=O)NCc4ccccc4)cc3NC2=O)c1 (stereo not drawn),-12%,x,x,-2%,x
COC(=O)C1=C(C(=O)OC)[C@@H]2Nc3ccccc3[C@@]23C[C@@H](C(=O)OC)N(S(=O)(=O)c2c(C)noc2C)C3=N1,x,-6%[11.5 µM],x,x,x
Cc1ccc(-n2nc(C)c3c(C(=O)NCc4ccc(F)cc4)cc(C)nc32)cc1,9%,x,x,9%,x
COC(=O)C1=C(C)NC(=O)/C1=C\c1ccc2c(c1)OCO2,35µM*,0%,u,-18%,6%
O=C(C1=C(O)C(=O)N(c2nccs2)C1c1ccccc1)c1cc2ccccc2o1 (stereo not drawn),10µM*,-16%,-18%,-11%,9%
CCOC(=O)C1CCC(CN(Cc2cccc(Br)c2)S(=O)(=O)c2ccc(Cl)cc2)CC1 (stereo not drawn),2%,x,x,-3%,x
CCOc1ccc(OCC(=O)c2c(O)c3ccccc3oc2=O)cc1,18µM*,-23%,-18%,u,-8%
O=[N+]([O-])c1ccccc1NCc1c(O)ccc2ccccc12,1.8µM*,6%,x,0%,-18%
CC(C)n1c(CCC(=O)O)ccc1-c1ccccc1,18µM*,5%,-11%,-7%,-11%
O=C(C1=C(O)C(=O)N(CCc2ccccc2)C1c1ccncc1)c1cc2ccccc2o1 (stereo not drawn),x,2%,12%,1%,1%
CC(=O)c1cc(NC(=O)c2ccccc2)c(=O)oc1C,35µM*,-11%,-5%,-14%,7%
CCOC(=O)c1cc(-c2ccc(OC)cc2)n(CCC(=O)NCCc2ccccc2)c1C,4%,x,x,9%,x
COc1cc(/C=N/N2CCN(Cc3ccc(C)cc3)CC2)cc(OC)c1O,u,-3%,14%,14µM*,-21%
O=C(Cc1cc(=O)[nH]c(=O)[nH]1)N1CCN(CCO)CC1,32µM*,-3%,18%,-1%,24%
COc1ccccc1CN1CC(C(=O)N(C)Cc2ccc(C)o2)CCC1=O (stereo not drawn),20µM*,4%,-1%,-21%,-11%
COc1ccc(Cn2cc(S(=O)(=O)c3ccc(C)cc3)c(=O)c3cc(F)ccc32)cc1,1%,x,x,2%,x
CC(C)OC(=O)OCOP(=O)(CO[C@H](C)Cn1cnc2c(N)ncnc21)OCOC(=O)OC(C)C,x,x,x,14%,x
SMILES,Sm TGR inh,LmPK inhibitor,RE007 growth inh,Tb PYK inh,AMA1 RON2 block
Cc1oc(-c2ccc(Cl)cc2)nc1CN1CCCC(C(=O)NCCCN2CCOCC2)C1 (stereo not drawn),79µM*,0%,1%,1%,-17%
CCOc1cc(C2C3=C(CCCC3=O)N(CC(=O)O)C3=C2C(=O)CCC3)ccc1OC,89µM*,-9%,6%,-7%,-5%
Cc1ccc(NC(=O)c2cc(N3C(=O)C=CC3=O)ccc2Cl)cc1C,0.79µM*,28%,10µM*,u,-7%
CCOc1ccccc1CNC(=O)C1CCN(c2nc3ccccc3nc2C(F)(F)F)CC1,-1%,x,x,-5%,x
CCN(C)c1cc2c(c3c1ccn3C)C1CCC2C1 (stereo not drawn),x,x,-20%,-8%,u
Cc1cc(C)cc(NS(=O)(=O)c2ccc3c(c2)NC(=O)C(C)S3)c1 (stereo not drawn),-1%,x,x,-2%,x
C=CCNC1=C(Cl)C(=O)N(c2ccccc2Cl)C1=O,45µM*,2%,-2%,0%,23%
Cn1c(=O)cc2c3c(c(N4CCCCC4)ccc31)C(=O)c1ccccc1-2,1%,u,-2%,-2%,u
C#CCOCCOCCOCCNc1nc(N2CCN(C(=O)[C@H](CCC(=O)O)n3cc(C(N)CC(C)C)nn3)CC2)nc(N2CCN(C(=O)[C@H](Cc3ccc(O)cc3)n3cc(C(N)CC(C)C)nn3)CC2)n1 (stereo partly drawn),-22%,5%,-5%,2%,-2%
Cc1ccc(C)c(OCC(=O)N2CCN(Cc3ccc4c(c3)OCO4)CC2)c1,56µM*,-10%,-5%,-19%,-23%
O=C1/C(=C/c2cccnc2)SC(=S)N1Nc1ccccc1,2µM*,3%,12%,2%,4%
CC1(C)Cc2c(C#N)c(OCC(=O)c3ccc(Cl)cc3)nc(-c3ccoc3)c2CO1,40µM*,0%,0%,-14%,46%
Cc1ccc(C2c3cccn3CCN2S(=O)(=O)c2ccc([N+](=O)[O-])cc2)cc1 (stereo not drawn),u,x,x,-1%,x
Cc1ccc(S(=O)(=O)NCC(c2ccc(N(C)C)cc2)N2CCc3ccccc32)cc1C (stereo not drawn),-3%,x,x,-1%,x
CC1(c2ccc([N+](=O)[O-])cc2)Nc2ccccc2S1 (stereo not drawn),0%,2%,40µM*,-17%,-28%
Cc1ccc(Nc2c(-c3ccccn3)nc3ccc(Br)cn23)cc1,5%,x,x,-1%,x
CCOc1ccc(C(=O)CSc2nc3cc(C(=O)NC4CCCC4)ccc3c(=O)n2CC2CCCO2)cc1 (stereo not drawn),7%,x,x,6%,x
O=C(CCNS(=O)(=O)c1cccc2nonc12)NC1CCCCC1,-10%,3%,-5%,-3%,0%
COCCCNC(=O)c1sc2nc3n(c(=O)c2c1C)CCC3,11µM*,x,x,-6%,x
Cn1c(=O)c(C(=O)COC(=O)c2cc(-c3ccco3)nc3ccccc23)c(N)n(Cc2ccccc2)c1=O,3.2µM*,6%,x,x,x
Cc1c(C2(c3c(C)n(C)n(-c4ccccc4)c3=O)C(=O)Nc3ccc(F)cc32)c(=O)n(-c2ccccc2)n1C,-12%,-6%,13%,-13%,-12%
Cc1cc(Br)cc2c1NC(=O)C2(c1c(C)n(C)n(-c2ccccc2)c1=O)c1c(C)n(C)n(-c2ccccc2)c1=O,45µM*,1%,2%,-7%,-14%
COc1ccccc1Oc1c(C)oc2cc(OC(=O)c3ccco3)ccc2c1=O,-17%,5%,-3%,-6%,0%
CCOC(=O)c1ccccc1NC(=O)Cn1c(=O)n(-c2ccc(CC)cc2)c(=O)c2c(C)c(C(=O)N(C)C)sc21,-2%,x,x,2%,x
O=C(NC1CCCCCC1)C1c2ccccc2C(=O)N1Cc1ccco1 (stereo not drawn),50µM*,6%,-4%,-5%,-2%
